Seven compounds from PubChem BioAssay can be followed below.

Calls of active or inactive are those of the source.

Assay [1] concerns Human papillomavirus type 1a protein E7 (residues 44-93). The experiment in a line: small molecules binding HPV E7 44-93 – biochemical, small-molecule microarray, residues 44-93, 635 nm fluorescence, primary screen (AID 1108).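 Further: E7 fragment applied at 1 µg/mL in TBST for 1 h at 4 C; score combines spot fluorescence with its signal to noise ratio.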 Particulars: fluorescence 635 nm, higher = more signal.
The nature of assay [2]: hepatitis C replication reporter changes, two-sided – Huh7 cells, luciferase reporter, HCV replication inhibitor project, primary screen (AID 1109).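 Further: huh7 hepatoma cells harbouring a luciferase neomycin HCV replicon reporter; luciferase luminescence as measure of HCV replicon replication; test concentration not given here.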 Conditions: Huh7 HCV replicon luciferase reporter, 48 h; higher = more signal. For orientation: In a reporter assay the amount or activity of a reporter protein is the signal.
Assay [3] addresses Left-right determination factor 2 (Homo sapiens) (UniProt O00292). The experiment in a line: small molecules binding LEFTY2 protein – biochemical, small-molecule microarray, 635 nm fluorescence scan, primary screen (AID 1110). Particulars: higher = more signal.
In assay [4] the target is Calmodulin-1 (Homo sapiens) (UniProt P0DP23). The experiment in a line: small molecules binding calmodulin-1 with EGTA – biochemical, small-molecule microarray, Cy5-labelled CALM1, profiling panel (AID 1111).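 Further: labelled calmodulin applied in Tris saline Tween buffer holding calcium plus EGTA and DTT.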 Particulars: Cy5-CALM1 binding fluorescence, higher = more signal.
The target is the same in assay [5]. The experiment in a line: small molecules binding Ca-loaded calmodulin-1 – biochemical, small-molecule microarray, Cy5-labelled CALM1, plus calcium, artefact control for SMM control-protein annotation, profiling panel (AID 1112).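 Further: score merges spot fluorescence with signal to noise from triplicate slides.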 Particulars: Cy5-CALM1 binding fluorescence, higher = more signal.
A short description of assay [6]: probe aWnt5a binding to arrayed compounds – biochemical, biotinylated probe, 635/667 nm fluorescence, primary screen (AID 1113).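 Further: score merges 667 nm fluorescence intensity with signal-to-noise per printed feature.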 Conditions: small-molecule microarray, higher = more signal.
A short description of assay [7]: probe aShh binding to arrayed compounds – biochemical, biotinylated probe, 635/667 nm fluorescence, primary screen (AID 1114).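 Further: probe is biotin-labelled aShh protein from a stem cell growth factor screen; measures binding of labelled protein to compounds printed on the slide; score merges feature fluorescence at 667 nm with signal-to-noise.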 Conditions: small-molecule microarray, higher = more signal.
The nature of assay [8]: probe aNog binding to arrayed compounds – biochemical, biotinylated probe, 635/667 nm fluorescence, primary screen (AID 1115).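 Further: probe is biotinylated aNog protein used at 0.15 µg/mL for 1 h at 4 C; z-score combines 667 nm fluorescence of each spot with its signal to noise.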 Particulars: small-molecule microarray, higher = more signal.
In assay [9] the target is Torsin-1A-interacting protein 1 (Homo sapiens) (UniProt Q5JTV8). In words: compound microarray binding of lysate hLAP1 – cell lysate, small-molecule microarray, COS7 lysate, 635/667 nm fluorescence, primary screen (AID 1116). Conditions: 635 nm fluorescence, higher = more signal.
The target of assay [10] is Alpha-bungarotoxin (Bungarus multicinctus) (UniProt P60615). The experiment in a line: compounds binding labelled alpha-BTX control protein – biochemical, small-molecule microarray, Alexa647 label, 635/667 nm fluorescence, artefact control for SMM control protein annotation, profiling panel (AID 1117). Conditions: alpha-BTX-A647 binding fluorescence, higher = more signal.

The target of the next assay is Albumin (Bos taurus) (UniProt P02769). In words: compounds binding labelled BSA control protein – biochemical, small-molecule microarray, Alexa647 label, 635/667 nm fluorescence, artefact control for SMM control protein annotation, profiling panel (AID 1118).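 Further: score merges 667 nm emission intensity and signal-to-noise per printed compound spot.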 Particulars: BSA-A647 binding, fluorescence 635 nm, higher = more signal.
Assay [11] in a line: probe aXIP binding to arrayed compounds – biochemical, NeuroSMM set, 635/667 nm fluorescence, primary screen (AID 1119).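 Further: probe is the protein aXip251-270 applied at 1 µg/mL to compound-printed slides; binding of probe to printed compounds measured as 667 nm fluorescence plus signal to noise.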 Particulars: small-molecule microarray, higher = more signal, called active from +8 up or from −8 down.
Assay [12] can be described thus: probe aNOTCH3 binding on compound microarray – biochemical, small-molecule microarray, 635/667 nm fluorescence, primary screen (AID 1120).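 Further: probe is a biotin-tagged antibody raised against NOTCH3 rather than NOTCH3 protein; score merges spot fluorescence near 667 nm with spot signal to noise.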 Conditions: higher = more signal.
Assay [13] can be described thus: probe aNOTCH2 binding on compound microarray – biochemical, small-molecule microarray, 635/667 nm fluorescence, primary screen (AID 1121).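 Further: score merges feature fluorescence read at 667 nm with its signal to noise.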 Particulars: higher = more signal.
In assay [14] the target is Carbonic anhydrase 2 (Homo sapiens) (UniProt P00918). In words: compounds binding carbonic anhydrase 2 – biochemical, small-molecule microarray, Alexa647-labelled CAII, profiling panel (AID 1122). Conditions: CAII-A647 binding fluorescence, higher = more signal.
Assay [15] can be described thus: COS7 lysate on small-molecule microarray, probe aHis, 635 nm (AID 1123).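 Further: z-score combines 667nm fluorescence intensity with signal-to-noise per printed compound spot.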 Particulars: COS7 cell lysate, fluorescence, higher = more signal.
Assay [16] in a line: probe aLAP1 signal on lysate-treated microarray – cell lysate, small-molecule microarray, COS7 lysate, primary screen (AID 1124).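 Further: lysate comes from COS7 cells expressing LAP1 and is applied at 0.3 µg/mL; score merges spot fluorescence near 667 nm with signal-to-noise over triplicate slides.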 Particulars: probe aLAP1, fluorescence, higher = more signal.
In the next assay the test system is Sam68 (KHDRBS1). In words: compounds binding KHDRBS1 protein – biochemical, small-molecule microarray, 635 nm fluorescence, primary screen (AID 1125).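 Further: score merges 667 nm channel intensity with signal to noise over triplicate slides.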 Particulars: higher = more signal.
Assay [17] has as its system Chordin-like protein 2 (CHRDL2). In words: compounds binding chordin-like 2 – biochemical, small-molecule microarray, 635 nm fluorescence, primary screen (AID 1126).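 Further: printed compound slides probed with Chrdl2 protein at 4 µg/mL for 1 h at 4 C; score merges 667 nm emission intensity with signal to noise over three replicate slides.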 Conditions: fluorescence 635 nm, higher = more signal.
In assay [18] the target is Concanavalin-A (Canavalia ensiformis) (UniProt P02866). The experiment in a line: compounds binding concanavalin A lectin – biochemical, small-molecule microarray, Alexa647 label, 635 nm, artefact control for SMM control protein annotation, primary screen (AID 1127).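 Further: z combines 667 nm emission intensity with signal-to-noise across three replicate slides.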 Conditions: ConA-A647 binding fluorescence, higher = more signal.
Chain of Concanavalin-A (Canavalia ensiformis) (P02866 whole entry, looked up): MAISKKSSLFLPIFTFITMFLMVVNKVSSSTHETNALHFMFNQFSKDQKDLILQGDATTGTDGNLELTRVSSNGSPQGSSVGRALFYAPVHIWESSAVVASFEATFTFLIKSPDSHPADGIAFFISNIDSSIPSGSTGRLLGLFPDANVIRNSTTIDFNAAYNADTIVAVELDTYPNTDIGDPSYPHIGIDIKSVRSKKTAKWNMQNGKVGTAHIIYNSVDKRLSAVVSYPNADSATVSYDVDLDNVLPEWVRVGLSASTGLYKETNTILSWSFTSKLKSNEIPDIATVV

Chain of Alpha-bungarotoxin (Bungarus multicinctus) (P60615 whole entry, looked up): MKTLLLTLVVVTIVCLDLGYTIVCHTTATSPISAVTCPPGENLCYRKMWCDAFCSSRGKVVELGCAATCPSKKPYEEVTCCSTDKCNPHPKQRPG
Chain of Left-right determination factor 2 (Homo sapiens) (O00292 whole entry, looked up): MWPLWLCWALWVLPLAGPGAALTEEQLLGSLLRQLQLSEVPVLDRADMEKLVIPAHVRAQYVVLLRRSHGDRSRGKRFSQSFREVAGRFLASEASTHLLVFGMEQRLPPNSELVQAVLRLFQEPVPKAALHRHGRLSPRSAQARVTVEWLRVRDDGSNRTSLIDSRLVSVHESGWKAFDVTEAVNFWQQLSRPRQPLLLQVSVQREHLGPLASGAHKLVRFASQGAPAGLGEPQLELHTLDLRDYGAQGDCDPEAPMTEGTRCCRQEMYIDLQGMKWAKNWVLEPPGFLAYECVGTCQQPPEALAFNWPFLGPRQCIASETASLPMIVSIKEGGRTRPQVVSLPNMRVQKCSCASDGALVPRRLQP
Chain of Albumin (Bos taurus) (P02769 whole entry, looked up): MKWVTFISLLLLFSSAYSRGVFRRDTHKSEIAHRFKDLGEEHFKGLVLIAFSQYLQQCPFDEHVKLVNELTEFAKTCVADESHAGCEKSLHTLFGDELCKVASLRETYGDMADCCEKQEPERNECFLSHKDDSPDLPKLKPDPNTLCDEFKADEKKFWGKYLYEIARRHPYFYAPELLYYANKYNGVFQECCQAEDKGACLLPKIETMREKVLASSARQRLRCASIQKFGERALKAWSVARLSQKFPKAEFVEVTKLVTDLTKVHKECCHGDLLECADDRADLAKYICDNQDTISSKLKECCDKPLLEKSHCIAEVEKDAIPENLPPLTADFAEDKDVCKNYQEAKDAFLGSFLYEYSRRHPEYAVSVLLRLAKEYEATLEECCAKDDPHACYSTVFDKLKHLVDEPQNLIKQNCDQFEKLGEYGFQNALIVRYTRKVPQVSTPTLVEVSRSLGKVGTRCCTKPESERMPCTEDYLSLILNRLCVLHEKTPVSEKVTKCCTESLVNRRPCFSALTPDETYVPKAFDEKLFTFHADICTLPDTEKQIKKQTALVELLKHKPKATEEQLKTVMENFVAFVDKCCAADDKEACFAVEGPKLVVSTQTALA
Chain of Torsin-1A-interacting protein 1 (Homo sapiens) (Q5JTV8 whole entry, looked up): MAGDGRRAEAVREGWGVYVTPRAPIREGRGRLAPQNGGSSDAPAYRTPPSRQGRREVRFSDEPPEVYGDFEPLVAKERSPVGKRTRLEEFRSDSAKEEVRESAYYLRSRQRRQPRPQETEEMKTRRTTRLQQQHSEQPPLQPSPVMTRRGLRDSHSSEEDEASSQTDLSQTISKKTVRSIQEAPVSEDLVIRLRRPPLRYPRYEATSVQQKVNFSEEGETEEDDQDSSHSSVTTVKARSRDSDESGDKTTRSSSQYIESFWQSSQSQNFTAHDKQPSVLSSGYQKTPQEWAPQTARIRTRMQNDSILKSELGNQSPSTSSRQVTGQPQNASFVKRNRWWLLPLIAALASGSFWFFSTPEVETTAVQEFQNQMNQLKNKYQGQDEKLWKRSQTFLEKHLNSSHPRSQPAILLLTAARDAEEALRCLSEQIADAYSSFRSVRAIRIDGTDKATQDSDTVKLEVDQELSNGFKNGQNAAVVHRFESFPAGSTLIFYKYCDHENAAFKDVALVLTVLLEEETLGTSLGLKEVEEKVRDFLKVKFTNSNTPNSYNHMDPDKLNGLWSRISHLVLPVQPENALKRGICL

`C=CCC(OC(C)=O)[C@@H]1[C@@H](N(Cc2cccc3ccccc23)C(=O)c2ccc(C)cc2)c2cc(OCCCO)ccc2N1C(=O)c1ccc2ccccc2c1` (stereo not given in full): the composite z-score was -0.44 in assay [1]; 0.346 in assay [3]; -0.0236 in assay [4]; -0.0542 in assay [5]; 0.0229 in assay [6]; -0.0793 in [7]. The composite z-score in assay [8] was -0.329; in [9], 0.139; in [10], 0.132; with Albumin (Bos taurus) it was -0.0007; in assay [12], 0.0311; in assay [13], -0.0924. Moreover, the composite z-score is 0.0697 in assay [14]; 0.583 in assay [15]; -0.27 in assay [16]; -0.044 in the assay on Sam68 (KHDRBS1); 0.224 in assay [17]; -0.525 in assay [18]. The compound also had a z-score in assay [2] of -0.945. Further, the composite Z-score in assay [11] was 0.0941 (inactive).
Take `C=CCC(OC(C)=O)[C@@H]1[C@@H](N(Cc2ccc(-c3ccccc3)cc2)C(=O)c2cccc3ccccc23)c2cc(OCCCO)ccc2N1C(=O)c1ccc2ccccc2n1` (stereo not given in full): the composite z-score in [1] is 0.0254; in assay [3] it was -0.319; in assay [4], 0.367; in [5], 1.01; in [6], -0.224; in assay [7], -0.2. Moreover, the composite z-score was -0.158 in assay [8]; 0.0708 in assay [9]; 0.382 in [10]; 0.028 with Albumin (Bos taurus); 0.0306 in assay [12]; -0.16 in assay [13]. In addition, the composite z-score in [14] was 0.212; in [15], 0.621; in assay [16] it was 0.546; in the assay on Sam68 (KHDRBS1), -0.168; in assay [17] it was 0.165; in [18], -0.0782. For the same compound, the z-score in assay [2] was -0.281. For the same compound, the composite Z-score in [11] is -0.119 (inactive).
Regarding `COCCCNC(=O)[C@@]1(Cc2ccccc2I)c2ccccc2C(=O)N(Cc2ccccc2Cl)[C@H]1c1ccc(CO)cc1`, the composite z-score in assay [1] is 1.16; in assay [3] it was 0.365; in [4], 1.32; in assay [5], 0.101; in [6] it was 0.0101; in [7], -0.154. Besides, the composite z-score in assay [8] is -0.364; in assay [9], 0.164; in [10] it was 0.752; with Albumin (Bos taurus), 0.681; in assay [12] it was -0.0492; in [13], -0.139. For the same compound, the composite z-score in assay [14] is 0.344; in [15], 0.184; in assay [16], 0.438; with Sam68 (KHDRBS1), 0.902; in assay [17], -0.105; in assay [18], 0.752. Moreover, in assay [2], the z-score was -1.36. The composite Z-score in assay [11] was 0.432 (inactive).
As for `CC1=C2[C@@H](CCc3ccccc3)OB(O)C[C@@H]2[C@@H]2C(=O)C=CC(=O)[C@@H]2C1`, the composite z-score in assay [1] is 0.808; in [3] it was 1.12; in assay [4] it was 0.281; in assay [5], -0.172; in assay [6], 0.0101; in assay [7], -0.214. Besides, the composite z-score in assay [8] is -0.375; in assay [9], 0.464; in [10] it was 1.2; with Albumin (Bos taurus), 0.393; in assay [12], -0.0677; in assay [13], 0.0777. Also, the composite z-score in assay [14] is 0.298; in assay [15] it was -0.0088; in assay [16], 0.0435; in the assay on Sam68 (KHDRBS1), 1.01; in [17] it was 0.483; in [18], 0.793. For the same compound, in assay [2], the z-score was -2.13. In addition, in [11], the composite Z-score is 1.64 (inactive).
Regarding `C=C(/C(=C/C[C@@H](OC(C)=O)c1ccccc1OCCO)c1cnc2ccccc2c1)C(C)C`, the composite z-score in [1] is 0.0976; in assay [3] it was 0.0798; in [4], -0.353; in [5], -0.236; in assay [6], 0.122; in assay [7], 0.0328. Also, the composite z-score was 0.291 in assay [8]; 0.148 in assay [9]; 1.01 in [10]; 0.23 with Albumin (Bos taurus); -0.0784 in assay [12]; -0.0859 in assay [13]. In addition, the composite z-score was 0.571 in [14]; 0.503 in assay [15]; -0.0618 in assay [16]; 0.778 in the assay with Sam68 (KHDRBS1); 0.474 in assay [17]; 0.871 in assay [18]. The compound further registered a z-score in [2] of -1.61. Besides, in assay [11], the composite Z-score was 1.17 (inactive).
Consider `OCCCC1=CC(c2cccs2)N(Cc2cccc(OC(F)(F)F)c2)CC1` (stereo not given), for which the composite z-score in assay [1] was -0.571; in assay [3], -0.0424; in assay [4] it was -0.957; in assay [5] it was 0.639; in assay [6] it was -0.13; in assay [7], -0.221. For the same compound, the composite z-score is 1.41 in [8]; -0.0673 in [9]; -0.0302 in assay [10]; 0.659 in the assay with Albumin (Bos taurus); -0.147 in assay [12]; 0.072 in assay [13]. The composite z-score in assay [14] was 0.389; in [15], 0.0426; in assay [16], 0.144; in the assay with Sam68 (KHDRBS1) it was -0.184; in assay [17] it was -0.258; in [18], -0.659. In assay [2], the z-score was -2.1. In addition, the composite Z-score in assay [11] is -0.0774 (inactive).
For `CC(C)(C)OC(=O)CC[C@@]1(C(=O)N2CCCCC2)N=C(c2ccc(OCCCO)cc2)O[C@@H]1c1ccccc1N=[N+]=[N-]`, the composite z-score is 1.03 in assay [1]; 0.503 in [3]; 1.07 in assay [4]; 0.398 in assay [5]; 0.0434 in assay [6]; 0.0638 in assay [7]. For the same compound, the composite z-score is 1.92 in [8]; 1.27 in assay [9]; 0.451 in assay [10]; 0.943 with Albumin (Bos taurus); 0.4 in assay [12]; 0.127 in [13]. In addition, the composite z-score in assay [14] amounted to 0.775; in assay [15] it was 2.94; in assay [16], 1.58; in the assay with Sam68 (KHDRBS1), 1.29; in assay [17], 0.142; in [18], 1.17. This compound also displayed a z-score in [2] of 0.0393. For the same compound, in assay [11], the composite Z-score was -0.15 (inactive).
